Source: PubChem BioAssay AID1529 (NMMLSC, 2009)
The whole screen tested about 290,000 compounds, of which about 4,200 (1.4%) were called active. Many of the other results were omitted from the sample, so actives are more common in it than they were. Unmarked numbers belong to inactive results.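 The calls were made as follows: active = binding response more than 3 SD above or below the average of its plate-row segment, actives on both sides; inconclusive = wells at one plate position flagged as instrument error; inactive = the rest.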

biological target: Mitogen-activated protein kinase kinase kinase 3 (Homo sapiens) (UniProt Q99759); assay: modulators of MEKK3-MEK5 PB1 binding, primary screen, biochemical, wildtype MEKK3, multiplex bead flow cytometry, Alexa488-MEK5 (AID 1529); conditions: bead-based flow cytometry, Alexa488-MEK5 binding to MEKK3; at 10 µM; actives lie on both sides; 0 = blocked by unlabeled MEK5, 100 = vehicle;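 also: Alexa488 bead fluorescence after subtracting the streptavidin-only scavenger bead signal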
Sequence (Q99759 whole entry, looked up): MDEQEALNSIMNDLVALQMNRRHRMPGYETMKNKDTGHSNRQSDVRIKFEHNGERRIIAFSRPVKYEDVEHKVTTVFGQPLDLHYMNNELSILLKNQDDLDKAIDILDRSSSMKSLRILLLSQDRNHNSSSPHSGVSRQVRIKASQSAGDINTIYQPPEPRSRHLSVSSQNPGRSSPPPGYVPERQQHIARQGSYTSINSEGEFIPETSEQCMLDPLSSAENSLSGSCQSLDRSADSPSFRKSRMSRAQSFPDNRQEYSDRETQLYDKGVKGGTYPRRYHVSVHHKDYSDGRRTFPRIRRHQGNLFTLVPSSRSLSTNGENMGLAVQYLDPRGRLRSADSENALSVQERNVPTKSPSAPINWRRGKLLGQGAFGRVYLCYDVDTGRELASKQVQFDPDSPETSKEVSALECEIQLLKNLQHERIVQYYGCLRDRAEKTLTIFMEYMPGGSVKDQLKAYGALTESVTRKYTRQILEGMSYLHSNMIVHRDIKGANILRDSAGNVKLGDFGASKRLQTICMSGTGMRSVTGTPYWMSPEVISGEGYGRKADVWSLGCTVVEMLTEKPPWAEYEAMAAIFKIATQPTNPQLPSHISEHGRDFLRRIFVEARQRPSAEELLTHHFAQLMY

Structure (SMILES) | binding response (% of control)
COC(=O)c1ccc(NC(=O)c2cc3c(CO)cnc(C)c3oc2=Nc2cccc(C(N)=O)c2)cc1 | 102%
Cc1ccccc1C(=O)NNC(=O)CN1C(=O)c2ccccc2C1=O | 135% (active)
C[N+](C)(C)CCNC(=O)c1c(O)c2c([nH]c1=O)CCCC2 | 78% [inhibitor] (active)
Cc1ncc(CC(=O)n2cc(C(=O)c3cc(Cl)ccc3O)cn2)s1 | 109%
O=C(O)c1ccc2c(=O)n3c(nc2c1)/C(=C/c1ccc(OC(F)F)cc1OC(F)F)CC3 | 103%
CC(=O)c1c(C)oc2ccc(NS(=O)(=O)c3ccc(C(=O)O)cc3)cc12 | 99%
Cc1cc(=O)[nH]c(SCc2cc(Cl)ccc2OC(F)F)n1 | 103%
Cc1ccc(CC2CC(=O)N(c3cc(C)ccc3C)C2=O)cc1 (stereo unspecified) | 101%
CCOCCCNC(=O)c1ccc(CS(=O)(=O)c2cccc(C(F)(F)F)c2)o1 | 101%
Cn1nnnc1NCc1ccc(Cl)c(Cl)c1 | 105%
COc1ccccc1CC(=O)Nc1ccc([N+](=O)[O-])cc1OC | 139% (active)
Cn1c(=O)c2c(nc(NCCc3ccccc3)n2Cc2ccccc2)n(C)c1=O | 96%
COC(=O)c1ccc(NC(=O)CSc2nnc(CNc3ccc(OC)cc3)n2C)cc1 | 106%
COC(=O)c1c(NC(=O)CCCC(=O)O)sc2c1CCCCC2 | 99%
COc1ccc2nc(C)cc(Nc3cccc(C(=O)O)c3)c2c1 | 106%
COc1cccc2sc(N(CCCN(C)C)C(=O)C(c3ccccc3)c3ccccc3)nc12 | 111%
CCOc1ccc(CN2CCNC(=O)C2CC(=O)NCCCC2CCCC2)cc1 (stereo unspecified) | 102%
c1ccc(-c2nnc(SCc3nc4ccccc4[nH]3)o2)cc1 | 98%
COc1nnc(-c2ccc(C)c(S(=O)(=O)N(C)C)c2)c2ccccc12 | 101%
Fc1ccccc1/C=N/Nc1cc(N2CCCCC2)ncn1 | 105%
O=C(COc1ccccc1Cl)Nc1ccc(C(=O)c2ccc(C(=O)O)cc2)cc1 | 104%
CCCc1cc(=S)n2c([nH]c3ccccc32)c1C#N | 1% [inhibitor] (active)
COC(=O)c1ccc(N2CCOCC2)c(NC(=O)c2ccc(Br)o2)c1 | 101%

Structure (SMILES) | binding response (% of control)
COc1cccc(CNC(=O)CCC2CCCN(C(=O)c3ccc(F)c(Cl)c3)C2)c1 (stereo unspecified) | 99%
CCOC(=O)CSc1nnc(CNc2nc(-c3ccccc3)cs2)n1C | 92%
CCCC/S(C)=N/S(=O)(=O)c1ccc(C)cc1 (stereo unspecified) | 100%
CCOC(=O)c1cc2occc2n1CC(=O)N1CCN(C(=O)c2ccco2)CC1 | 0% [inhibitor] (active)
C=CCOc1ccc(/C=C2/C(=O)ON=C2C)cc1OCC | 104%
COc1ccc(CC(=O)Nc2ccc(C(=O)NC(C)(C)C)cc2)cc1 | 97%
Cc1nnc(NC(=O)C(c2ccccc2)c2ccccc2)s1 | 98%
Cc1csc(NC(=O)CSc2nnc(-c3cccnc3)o2)n1 | 99%
Cc1ccc(-c2noc(CSc3nnc(-c4ccncc4)n3-c3ccc(F)cc3)n2)cc1 | 106%
CCOc1ccc(C(c2c(C)[nH][nH]c2=O)c2c(C)[nH][nH]c2=O)cc1OCC | 152% (active)
COc1cc2c(cc1OC)C(C(=O)Nc1cc(C)c(OC)c(C)c1)CC(=O)N2 (stereo unspecified) | 109%
Cn1nnc2cc(C(=O)NCCC3=CCCCC3)ccc21 | 99%
C=CCn1c(C(C)NC(=O)CC)nc2ccccc21 (stereo unspecified) | 94%
Cc1ccc(NC(=O)C2CCN(S(=O)(=O)c3ccc4c(c3)NC(=O)CO4)CC2)cc1C | 106%
COc1cccc(NC(=O)COc2cc(C)cc3oc(=O)cc(C)c23)c1 | 103%
CCOc1cc(NC(=S)NCc2ccco2)c(OCC)cc1NC(=O)c1ccco1 | 105%
COc1ccccc1N=C(C)C1=C(O)COC1=O | 81% [inhibitor] (active)
Cc1ccc(SCC(=O)Nc2ncc(C)s2)cc1 | 100%
COc1ccc(-c2[nH]ncc2CN(C)Cc2c(C)n[nH]c2C)c(OC)c1 | 0% [inhibitor] (active)
COc1cc2c(cc1OC)C(c1ccncc1)CC(=O)N2 (stereo unspecified) | 109%
CO/N=C(\N)c1ccc([N+](=O)[O-])cc1 | 98%
COc1ccc(C(=O)NCC(=O)N/N=C/c2ccc([N+](=O)[O-])s2)cc1OC | 102%
C=CC1=C(C(=O)O)N2C(=O)[C@@H](NC(=O)/C(=N/OCC(=O)O)c3csc(N)n3)[C@H]2SC1 | 97%
